Screening data as filed in PubChem BioAssay.
In the library only some 10% were active in any assay of this set; here they are far more common.
p97 inhibitor: human p97 ATPase inhibition | P55072 | recombinant p97 ATPase, Kinase-Glo ATP luminescence, 3 h | inhibition, % at 8 µM | hit rate 0.42% among 220,000 | AID 1481; in the data active = inhibition above about 15%;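 note: 0% = DMSO vehicle and 100% = wells lacking enzyme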
PTEN del growth: PTEN-deleted cell growth suppression. HCT116 PTEN-null viability, CellTiter-Glo, 60 h; active compounds read low. viability, % at 10 µM. hit rate 1.2% among 140,000. AID 827;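 active = viability at or below a set limit, 4 SD under the median of all tested compounds, cut at about 3.7% in these data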;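 note: PTEN knockout HCT116 line with beta catenin targeted HCT116 as companion control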
ROMK primary: modulators of human ROMK potassium channel; P48048; Tet-inducible ROMK, thallium flux fluorescence; actives lie on both sides; B-score at 10 µM; hit rate 2% among 130,000; AID 1918;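 active = signal ratio slope over the read window, or its plate-corrected B-score, at least 3 SD from the plate mean, either direction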;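 note: B-score of the F/F0 ratio slope over 7 to 12 s after thallium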
Target sequence (P48048 whole entry, looked up): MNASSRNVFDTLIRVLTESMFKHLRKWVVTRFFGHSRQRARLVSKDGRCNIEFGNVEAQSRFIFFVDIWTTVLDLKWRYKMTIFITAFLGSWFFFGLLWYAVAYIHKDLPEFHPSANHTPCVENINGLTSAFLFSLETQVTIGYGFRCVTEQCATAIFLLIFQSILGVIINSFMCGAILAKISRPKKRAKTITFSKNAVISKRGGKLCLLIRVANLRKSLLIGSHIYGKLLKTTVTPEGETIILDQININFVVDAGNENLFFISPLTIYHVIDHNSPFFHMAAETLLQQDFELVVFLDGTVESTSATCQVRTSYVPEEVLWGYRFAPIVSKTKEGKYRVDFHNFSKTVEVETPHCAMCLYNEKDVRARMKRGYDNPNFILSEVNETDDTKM
Lmaj promast: reduces viability of Leishmania major promastigotes | resazurin fluorescence viability | inhibition, % at 10 µM | hit rate 9% among 200,000 | AID 1063; in the data active = inhibition above about 50%;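 note: promastigotes grown with compound for 44 hours at 28 °C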
INS promoter inh: TRM-6 insulin promoter activity inhibition. TRM-6 cells (human fetal islet line), insulin promoter-eGFP reporter, imaging; reporter expression induced with tamoxifen. inhibition, % at 2 µM. hit rate 0.9% among 130,000;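 active = inhibition above the mean plus 3 SD, with well images judged a real hit on visual review, cut at about 60% in these data, passing the limit was not always enough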
bCat KO growth: beta-catenin-lacking colon tumor cell growth suppression. HCT116 beta-catenin knockout viability, CellTiter-Glo, 60 h; active compounds read low. hit rate 1.5% among 140,000. viability, % at 10 µM;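 active = viability at or under a set limit, the compound median less 4 SD, cut at about 6% in these data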;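 note: 0% = Hyamine 1622 control at 20 µM and 100% = untreated cell control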
L major 1uM: inhibitors of Leishmania major promastigote growth, repeat at 1 uM. shares compounds with Lmaj promast. L. major promastigote growth, resazurin fluorescence, 48 h. inhibition, % at 1 µM. hit rate 13% among 1,100. AID 1258;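 active = inhibition above about 50% in both repeat tests, limit read from the data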
Active calls of the source: *; i = inactive; u = inconclusive; x = no result shown.

SMILES	p97 inhibitor	PTEN del growth	ROMK primary	Lmaj promast	INS promoter inh	bCat KO growth	L major 1uM
Cc1nc(NC(=O)c2cccc(Cl)c2)sc1C(=O)N1CCCCC1	4.8	x	0.0165	-6.5	18.5	x	x
COc1cc(/C=N/NC(=O)c2ccc(COc3cc(C)ccc3C(C)C)cc2)cc(OC)c1O	4.2	78.2	x	37.0	23.1	67.8	x
c1ccc(C(Cc2nc(-c3ccncc3)no2)c2ccccc2)cc1	-1.1	29.1	-1.52	69.8*	u	27.2	11.0
Nn1c(-c2ccccc2Cl)nnc1-c1ccccc1Cl	-5.9	91.7	0.181	76.4*	62.5	71.2	-23.9
C=CCS(=O)(=O)c1nc2ccccc2s1	6.4	23.6	x	100.5*	18.9	11.1	10.1
CCOc1ccc(Cl)cc1S(=O)(=O)n1nnc2ccccc21	0.2	85.7	x	-1.6	-169.0	117.9	x
CN1CCN(S(=O)(=O)c2ccc(NC(=S)NC(=O)c3ccc(Cl)cc3)cc2)CC1	-1.1	82.4	-0.271	85.4*	x	71.8	-7.6
COc1ccccc1-n1c(=O)[nH]c2c(C(N)=O)nc(C3CCCCC3)nc21	2.5	82.9	x	84.0*	x	72.0	-0.4
O=Nc1c2cc(-c3ccccc3)[nH]nc-2c2ccccc12	-7.3	x	-0.0177	65.0*	-61.5	x	53.9*
CCN(CC)c1ccc(-c2nn3c(-c4n[nH]c5c4CCC5)nnc3s2)cc1	3.1	15.6	2.21	62.0*	x	12.4	-7.7
Cn1c(OCc2cccnc2)nc2c1c(=O)n(Cc1ccc(F)cc1)c(=O)n2C	4.1	x	-2.1	x	x	x	x
Cc1ccc(C(O)(C(=O)NNc2ccc3ccccc3n2)c2ccc(C)cc2)cc1	0.8	13.2	0.0758	37.7	x	10.5	x
COC(=O)c1[nH]nc(C(=O)OC(C)(C)C)c1-c1ccccc1	-3.0	83.5	-0.966	0.9	8.3	79.4	x
NC1=NC2CS(=O)(=O)CC2S1 (centres undefined)	0.2	92.3	-0.274	-5.3	-37.5	89.2	x
O=[N+]([O-])c1ccc(-n2cnc3ccccc32)c([N+](=O)[O-])c1	4.8	x	-0.0355	99.6*	x	x	21.8
Cc1c(N2C(=O)CSC2c2ccco2)c(=O)n(-c2ccccc2)n1C (centres undefined)	4.9	x	x	x	x	x	x
COc1ccccc1N1Cc2ccccc2C1	1.9	90.5	x	90.5*	-40.0	95.0	-10.5
COc1cccc(-c2nn(C)c3sc(C(=O)NCc4ccc5c(c4)OCO5)cc23)c1	3.6	90.9	x	11.2	x	79.2	x
COC(C(=O)NNC(=O)CCc1ccccc1)c1ccccc1 (centres undefined)	4.8	x	-0.054	-4.0	-14.3	x	x
COc1ccc(S(=O)(=O)NCc2ccccn2)c(Cl)c1Cl	2.7	78.5	x	-6.9	-26.0	86.3	x
ClCc1nnc(-c2ccccc2)o1	-2.7	62.5	x	100.6*	36.0	53.4	4.5
Cc1cccc(-c2cc3c(N=O)c4ccccc4c-3n[nH]2)c1	3.9	x	1.08	64.3*	x	x	52.8*
CCOc1ccccc1N(CC(=O)Nc1ccccc1C(=O)O)S(C)(=O)=O	5.5	97.5	x	-5.5	x	91.1	x
O=C1c2ccccc2CCCC12N=NCC2c1cccc2ccccc12 (centres undefined)	0.5	57.9	x	52.6*	x	54.8	6.9
CCOC(=O)c1c2c(n(C)c1C)C(=O)C(=O)c1ccc(Br)cc1-2	7.0	x	-1.39	100.0*	4.8	x	97.9*
SMILES	p97 inhibitor	PTEN del growth	ROMK primary	Lmaj promast	INS promoter inh	bCat KO growth	L major 1uM
O=c1oc2ccccc2nc1/C=C(O)/C=C\c1ccccc1	-0.7	68.8	x	98.8*	-26.9	63.8	-4.4
COc1cc(NC(=S)NCCC(c2ccccc2)c2ccccc2)cc(OC)c1	1.7	64.3	0.185	46.6	18.8	71.1	x
COc1cccc(OC)c1C(=O)N1CCN(Cc2ccc3c(c2)OCO3)CC1	4.6	94.5	0.0511	4.1	-28.6	89.3	x
Cc1c(C(=O)Nc2ccncc2)sc2nc(-c3ccc(F)cc3)cn12	5.0	35.9	x	98.9*	x	48.2	19.2
NC(=O)NCc1cccs1	6.4	x	0.0772	-1.3	33.3	x	x
O=C(Nc1ccc(Cl)cc1)Nc1ccc2c(c1)N1CCN=C1S2	3.3	26.7	-2.99	100.3*	36.4	24.5	0.7
CC1=Nc2cccc3cccc(c23)N1	4.4	60.6	x	99.8*	x	72.4	-8.8
